# PubChem BioAssay AID1209 (Sanford-Burnham Center for Chemical Genomics, 2008)
# Screen size: about 190,000 compounds; about 810 (0.43%) were called active. Rule as the data show it: active = inhibition above about 50%; inactive = the rest. The full list was thinned out, with actives kept by preference.
# Target: Mannose-6-phosphate isomerase (Homo sapiens) (UniProt P34949)
# Assay: MPI enzyme activity inhibition – biochemical, fluorescence intensity, coupled assay, primary screen (AID 1209);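 also: plate controls were DMSO vehicle for no effect and wells lacking substrate for full effect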
# Conditions: purified PMI enzyme, at 20 µM, stronger effect = higher value
# Mannose-6-phosphate isomerase (Homo sapiens), sequence (P34949 whole entry, looked up): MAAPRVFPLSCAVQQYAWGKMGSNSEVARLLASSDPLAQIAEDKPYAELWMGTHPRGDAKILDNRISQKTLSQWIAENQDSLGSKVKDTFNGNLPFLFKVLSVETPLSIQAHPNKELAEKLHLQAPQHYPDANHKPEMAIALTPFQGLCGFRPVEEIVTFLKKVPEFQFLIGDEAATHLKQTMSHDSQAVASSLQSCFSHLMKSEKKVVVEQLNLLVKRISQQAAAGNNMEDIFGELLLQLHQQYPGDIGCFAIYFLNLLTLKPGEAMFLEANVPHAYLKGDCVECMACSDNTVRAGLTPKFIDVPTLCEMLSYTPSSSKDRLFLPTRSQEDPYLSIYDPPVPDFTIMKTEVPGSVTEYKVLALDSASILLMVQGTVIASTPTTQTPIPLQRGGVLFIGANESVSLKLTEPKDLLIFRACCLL
row,Compound,inhibition
1,CN1CCN(/N=C/c2nc(-c3cccc([N+](=O)[O-])c3)n3ccccc23)CC1,8.1% (inactive)
2,CCN1CCc2c(C#N)c(N3CCCCC3)nc(NCc3ccccc3)c2C1,30.4% (inactive)
3,O=[N+]([O-])c1c(NCCO)cc(N2CCCCC2)c2nonc12,57.8% (active)
4,Cc1ccc2nc(C)c(C(=O)N/N=C/c3ccc(C(=O)O)cc3)cc2c1,13.8% (inactive)
5,CCCN1CNC(=S)N(c2ccccc2OCC)C1,-9.9% (inactive)
6,Cc1ccc(OC(=O)c2cccc(C(=O)Oc3ccc(C)cc3)n2)cc1,11.1% (inactive)
7,COc1ccc(C2(c3ccc(OC(C)=O)cc3OC(C)=O)CC(c3ccccc3)NC(=S)N2)cc1 (stereo unspecified),63.8% (active)
8,Cc1oc2c(C)c(O)ccc2c(=O)c1-c1cnn(-c2ccccc2)c1,-14.8% (inactive)
9,COc1ccc(NC(=O)COC(=O)C(CC(C)C)N2C(=O)C3CC=CCC3C2=O)cc1Cl (stereo unspecified),16.5% (inactive)
10,Cc1sc(NC(=O)COc2ccccc2)c(C#N)c1-c1ccccc1,4.5% (inactive)
11,Cc1ccc(OCC(=O)N/N=C/c2ccco2)cc1,-1.5% (inactive)
12,COc1ccc(-c2ccc(C(=S)N3CCN(C(C)=O)CC3)o2)cc1,62% (active)
13,CNC(=S)Nc1ccc(OC)c(OC)c1,7.4% (inactive)
14,Cc1ccccc1N=Cc1cccc(O)c1O,74.1% (active)
15,Cn1c(N=Nc2ccc(N3CCOCC3)cc2)[n+](C)c2ccccc21,15.1% (inactive)
16,CN(C)CCN(Cc1cc2cc3c(cc2[nH]c1=O)OCO3)C(=S)NCc1ccco1,9.6% (inactive)
17,Cc1c(Cc2ccc3c(c2)OCO3)sc(NC(=O)c2ccc3ccccc3c2)c1C(N)=O,43.1% (inactive)
18,O=C1CSc2ccc(C(=O)Nc3cccc(S(=O)(=O)Nc4ccc(Br)cc4)c3)cc2N1,62.8% (active)
19,COc1cc(CNc2ccc(N3CCCC3)cc2)ccc1OCc1ccccc1F,29.9% (inactive)
20,CC(=O)Nc1nc(NC(=O)/C=C/c2ccccc2)n(-c2ccccc2)n1,-31.3% (inactive)
21,CCOC(=O)C1=C(C)Nc2ccccc2N=C1NC(=O)Cc1ccc(OC)cc1,1.1% (inactive)
22,Cc1ccc(S(=O)(=O)Nc2ccc(O)c(Sc3ncn[nH]3)c2)cc1,15.2% (inactive)
23,COC(=O)C1=C(NC(=O)c2ccc(C)c(C)c2)CCS1,3.8% (inactive)

row,Compound,inhibition
1,Cc1ccc(N2CCN(CC(O)COc3ccc([N+](=O)[O-])cc3)CC2)cc1 (stereo unspecified),-2% (inactive)
2,N#C/C(=C\c1cccc(NC(=O)c2ccccc2Cl)c1)C(=O)NCCc1ccccc1,10.1% (inactive)
3,Clc1ccc(-c2ccc(/C=N/Nc3cc(N4CCOCC4)nc(N4CCOCC4)n3)o2)cc1,47.2% (inactive)
4,COC(=O)CN(c1ccc(Cl)cc1C)S(C)(=O)=O,1.2% (inactive)
5,C=CCOc1cccc(CNc2ccc3[nH]c(=O)[nH]c3c2)c1,17.8% (inactive)
6,CN=c1scc(-c2ccc(F)cc2)n1/N=C/c1ccc(O)c(O)c1,50.4% (active)
7,CC(=O)c1cc2c(=O)c3cc(C)ccc3oc2nc1C,3.2% (inactive)
8,O=C(CC1CCCCC1)OCn1nnc2ccccc2c1=O,-0.7% (inactive)
9,Cc1sc(NC(=O)C2CCCCC2C(=O)O)c(C(N)=O)c1C (stereo unspecified),-5.3% (inactive)
10,COc1c(Cl)cnn(-c2ccc(Cl)c(Cl)c2)c1=O,-2.9% (inactive)
11,Nc1cnc(Br)cc1Br,-8.6% (inactive)
12,O=C(C1=C[C@@H](C2CCCCC2)C[C@@H](OCc2ccc(CO)cc2)O1)N1CCN(Cc2ccc3c(c2)OCO3)CC1,19.6% (inactive)
13,Cc1cc(-c2nsc(=O)o2)c(S(C)(=O)=O)s1,53.2% (active)
14,Cc1cc([N+](=O)[O-])c(C)cc1-c1ccc(/C=N/NC(=O)c2cccnc2)o1,8.6% (inactive)
15,COc1ccc(-c2csc(NC(=O)Cc3cccc4ccccc34)c2C(=O)O)cc1,-0.1% (inactive)
16,NC(=O)[C@@H]1CCNc2c(I)cc([N+](=O)[O-])cc2C(=O)N[C@@H](CO)C(=O)N[C@@H](Cc2ccc(O)cc2)C(=O)N1,-42.9% (inactive)
17,COc1ccc(NS(=O)(=O)c2ccc(N3CCCC3)c(NC(=S)Nc3cccc(C)c3C)c2)cc1,78.9% (active)
18,CC(=O)Nc1ccc(N/C(C)=C/C(=O)c2cccnc2)cc1,-7.3% (inactive)
19,CNCc1ccccc1Sc1cc(O)ccc1O,19.1% (inactive)
20,CCn1c(=Nc2ccc(N3CCOCC3)cc2)ccc2ccccc21,6% (inactive)
21,CCOC(=O)c1sc(NC(=O)CSc2nnnn2-c2ccc(C)cc2)c(C(=O)OCC)c1C,12.2% (inactive)
22,CCOC(=O)c1sc(=S)n(-c2ccc(C)cc2)c1N,30.1% (inactive)
23,O=C1Nc2ccccc2C(O)(C(=O)NCc2ccco2)N1c1ccccc1 (stereo unspecified),1.5% (inactive)

row,Compound,inhibition
1,O=C(Cc1ccc(F)cc1)OCC(=O)c1cc2ccccc2o1,9% (inactive)
2,CC(NC(=O)c1ccc(C(F)(F)F)cc1)C(c1ccccc1)N1CCOCC1 (stereo unspecified),-8.2% (inactive)
3,Nc1ccc(-n2cnc3cc([N+](=O)[O-])ccc32)cc1,53.9% (active)
4,C(=N\n1cnnc1)/c1ccc(OCc2ccccc2)cc1,-5.7% (inactive)
5,CC(C)c1ccc(S(=O)(=O)/N=C2/C=CC(=O)c3ccccc32)cc1,34.5% (inactive)
6,O=C(NC(=S)Nc1cc(S(=O)(=O)N2CCOCC2)ccc1N1CCOCC1)c1ccco1,3.9% (inactive)
7,CCOC(=O)N1CCN(C(=O)Cn2ccc3c(OC)cccc3c2=O)CC1,3.2% (inactive)
8,Cc1nc([N+](=O)[O-])nn1C12CC3CC(CC(Cl)(C3)C1)C2,4.8% (inactive)
9,CC1=NN(c2ccccc2)C(=O)/C1=C/C=C/c1ccccc1,3.1% (inactive)
10,CCN1C(=O)CSc2ccc(C(=O)OC)cc21,-2.3% (inactive)
11,CCN(CC)c1ccc2ccc(=O)oc2c1,2.1% (inactive)
12,CCOC(=O)c1cnc(SCC(=O)NCc2cccs2)nc1N,-5.5% (inactive)
13,COc1ccc(CNC(=O)c2cccc3c2C(=O)N(Cc2cccnc2)C3)cc1,4.4% (inactive)
14,O=C(CSc1nnc2ccccn12)NNC(=O)c1ccccc1,-2.1% (inactive)
15,O=C(O)/C=C/C(=O)Nc1ccccc1C(=O)OCC(=O)c1ccc2c(c1)OCCO2,108% (active)
16,S=C(NCCCn1ccnc1)Nc1ccc(Cl)cc1Cl,5.5% (inactive)
17,CC(=O)Oc1cccc(N2C(=O)c3ccc(C(=O)O)cc3C2=O)c1,-31.5% (inactive)
18,O=c1[nH]c(-c2cccnc2)nc2ccccc12,7.1% (inactive)
19,CCCCCNC(=O)c1ccc2c(=O)[nH]c3c(C(=O)NCC4CCCO4)sc(=S)n3c2c1 (stereo unspecified),10.4% (inactive)
20,COc1ccc(OCc2nnc(SCC(=O)N(C)Cc3ccccc3)n2N)cc1,50.1% (active)
21,Cc1ccc(NC(=O)C2CCN(S(=O)(=O)c3c(C)noc3/C=C/c3ccco3)CC2)nc1,9.1% (inactive)
22,CCn1c(C)nc2cc(C(=O)N/N=C/c3cccc(OC)c3O)ccc21,5.6% (inactive)
23,Cc1cccc(C(=O)Nc2ncc(CN3CCOCC3)s2)c1,4.7% (inactive)

row,Compound,inhibition
1,O=S(=O)(NCCN1CCOCC1)c1cccs1,68.9% (active)
2,COc1cc(O)c(C(C)=O)cc1OC,-15.9% (inactive)
3,O=C(NC1CCCCCC1)C(=S)N1CCOCC1,61.8% (active)
4,CN1CCC(N(C)C(=S)Nc2ccc(SC(F)F)cc2)CC1,-2% (inactive)
5,O=C(c1ccccc1)c1coc2c1C(=O)c1ccccc1C2=O,-42.6% (inactive)
6,CCOc1cc(/C=C2\C(=O)N(Cc3ccco3)C(C)=C2C(=O)OC)ccc1O,27.7% (inactive)
7,COC(=O)c1ccc2c(c1)C(C)(C)C(/C=C/c1ccccc1O)=[N+]2C,39.9% (inactive)
8,COc1ccc2[nH]c(=S)[nH]c2c1,16.4% (inactive)
9,Nc1ccc2c(c1)OC1(CCCC1)O2,6.1% (inactive)
10,Cn1c(SCC(=O)C(C)(C)C)nnc1-c1ccncc1,6% (inactive)
11,Fc1ccccc1Cn1c2[n+](c3ccc(C(F)(F)F)cc31)CCCCC2,10.3% (inactive)
12,Oc1cccc(/C=N/NC(=S)NCCN2CCOCC2)c1O,66.9% (active)
13,COCC(C)NC(=O)/C=C/c1ccc(OC)cc1 (stereo unspecified),9.4% (inactive)
14,Cc1cccc(/C(N)=N/OC(=O)C23CC4CC(CC(C4)C2)C3)c1,9% (inactive)
15,COc1ccc(OC)c(N=C2C(=O)Nc3ccccc32)c1,16.4% (inactive)
16,Fc1ccccc1NC(=S)Nc1cccc2cnccc12,33.9% (inactive)
17,COC(=O)c1c(NC(=O)c2cccnc2)sc(C)c1C,-4.9% (inactive)
18,CC1=C(C)/C(=N\OC(=O)/C=C/c2ccccc2)C=CC1=O,7.2% (inactive)
19,Cc1cccc(CSc2nc3c(c(-c4cccs4)c2C#N)CN(C)CC3)c1,69.6% (active)
20,CC(Sc1sc(=S)sc1SC(C)C(=O)O)C(=O)O (stereo unspecified),-15.4% (inactive)
21,O=C(c1cc(-c2ccco2)on1)N1CCN(c2ccccc2)CC1,53.5% (active)
22,Cc1cccnc1NCc1ccc(O)c2ncccc12,48.4% (inactive)
